The values below come from ChEMBL document CHEMBL1157539, “Thousands of chemical starting points for antimalarial lead identification” (Nature, 2010).

What all share (assay type): functional
Test [1] concerns Plasmodium falciparum. Nature of the test: GSK_TCMDC: Inhibition of Plasmodium falciparum 3D7 in whole red blood cells, using parasite LDH activity as an index of growth. Test compounds present at 2uM.
The test system of test [2] is Plasmodium falciparum. In words: GSK_TCMDC: Inhibition of Plasmodium falciparum Dd2 in whole red blood cells, using parasite LDH activity as an index of growth. Test compounds present at 2uM.
In a further test the test system is HepG2. Nature of the test: GSK_TCMDC: Percent inhibition of human HepG2 cell line. Test compounds present at 10uM.

Take `O=C(Nc1cccc(-c2ccc(-c3nc4ccccc4[nH]3)s2)c1)c1ccncc1`: the Inhibition was 92% in the test with Plasmodium falciparum [1], 29% in the test with Plasmodium falciparum [2] and 67% in the test on HepG2.

For the compound `Cc1ccc(NC(=O)c2ccc(CN3CCCN(CCC(C)C)CC3)cc2)cc1F.O=C(O)C(F)(F)F`, the Inhibition is listed as 91% with Plasmodium falciparum [1], 31% in the test with Plasmodium falciparum [2] and 40% with HepG2.

As for `Clc1ccc2c(NCCc3ccccn3)ccnc2c1`, the Inhibition was 92% in the test with Plasmodium falciparum [1], 72% in the test on Plasmodium falciparum [2] and 13% in the test on HepG2.

As for `CC(=NNC(N)=O)C1=C(O)C(c2ccccc2)N(C2CCCCC2)C1=O` (stereo not drawn), the results for the Inhibition in the test with Plasmodium falciparum [1], with Plasmodium falciparum [2] and in the test with HepG2 were 93%, 96% and 59%, respectively.

Take `NS(=O)(=O)c1cccc(N/C=C2\C(=O)Nc3ccc(S(=O)(=O)Cc4c(Cl)cccc4Cl)cc32)c1`: the Inhibition with Plasmodium falciparum [1] came out at 92%; in the test on Plasmodium falciparum [2] it was 99%; in the test on HepG2 it was 1%.

As for `CCCCn1c(SC(C)C)nc2c(c1=O)C1(CCCCC1)Cc1ccccc1-2`, the Inhibition with Plasmodium falciparum [1] was 99%; with Plasmodium falciparum [2] it was 60%; in the test with HepG2, 1%.

Consider `CCN(CC)S(=O)(=O)n1ncc2c3c(N)nc(N)nc3ccc21.Cl`, for which the Inhibition was 93% in the test on Plasmodium falciparum [1], 16% in the test with Plasmodium falciparum [2] and 67% in the test on HepG2.

In the case of `CCc1cc2c(cc1OCCN(C)C)N(C(=O)Nc1ccc(-c3ccncc3)c(Cl)c1)CC2`, the values for the Inhibition in the test with Plasmodium falciparum [1], in the test with Plasmodium falciparum [2] and in the test with HepG2 were 95%, 7% and 18%, respectively.

Consider `CCN(CC)CCN(Cc1ccc(-c2ccc(C(F)(F)F)cc2)cc1)C(=O)Cn1c(SCc2ccc(F)c(F)c2F)nc(=O)c2c1CCC2.O=C(O)C(O)C(O)C(=O)O`, for which the Inhibition is 91% with Plasmodium falciparum [1], 96% in the test with Plasmodium falciparum [2] and 100% in the test on HepG2.

As for `O=C(N[C@@H](CC1CCCCC1)C(=O)NC1CCCc2ccccc21)c1ccc(O)c(-c2cccc(C(F)(F)F)c2)c1` (stereo partly drawn), the Inhibition in the test with Plasmodium falciparum [1] was found to be 100%; in the test on Plasmodium falciparum [2] it was 99%; in the test with HepG2 it was 0%.

On to `CC1CCN(Cc2cccc(C(=O)NCc3ccc(F)c(-c4cccc(CN5CCN[C@@H](C)C5)c4)c3)c2)CC1.O=C(O)C(F)(F)F`, for which the Inhibition in the test with Plasmodium falciparum [1] is listed as 91%; in the test with Plasmodium falciparum [2] it was 64%; in the test on HepG2 it was 26%.

Turning to `Cc1cc(NC(=O)NCCN2CCC(NS(=O)(=O)c3ccccc3Cl)C2)c2ccccc2n1` (stereo not drawn), the Inhibition in the test on Plasmodium falciparum [1] came out at 97%; with Plasmodium falciparum [2] it was 43%; in the test on HepG2 it was 1%.

On to `COc1ccc(NC(=O)/C=C/c2ccc(Cl)c(C(F)(F)F)c2)cc1OCCN(C(C)C)C(C)C.O=C(O)C(F)(F)F`, for which the results for the Inhibition in the test on Plasmodium falciparum [1], in the test on Plasmodium falciparum [2] and with HepG2 were 95%, 28% and 18%, respectively.

`CN(C)CCN(C)Cc1ccc(-c2ccc(NS(=O)(=O)c3cccc4cccnc34)cc2)cc1.O=C(O)C(F)(F)F`: the Inhibition in the test with Plasmodium falciparum [1] amounted to 93%; in the test with Plasmodium falciparum [2], 16%; with HepG2, 23%.

Consider `COc1cc(OC)c(OC)cc1C=NN=c1cc(C)[nH]c2ccccc12`, for which the Inhibition in the test with Plasmodium falciparum [1] came out at 100%; in the test with Plasmodium falciparum [2] it was 95%; in the test on HepG2, 5%.

For the compound `O=C(/C=C/c1ccc(Cl)c(Cl)c1)NCCCCCN1CCCC(CNC(=O)/C=C/c2ccccc2)C1` (stereo not drawn), the Inhibition with Plasmodium falciparum [1] is recorded as 98%; with Plasmodium falciparum [2] it was 6%; in the test on HepG2, 37%.

On to `FC(F)(F)CNc1nc(Nc2ccc3ncccc3c2)nc2[nH]ccc12.O=C(O)C(F)(F)F`, for which the Inhibition in the test with Plasmodium falciparum [1] is reported as 87%; in the test with Plasmodium falciparum [2] it was 83%; in the test on HepG2, 37%.

`O=c1cc(NCCCCNCc2cccc(Br)c2)[nH]c2ccccc12`: the Inhibition in the test on Plasmodium falciparum [1] is 98%; in the test with Plasmodium falciparum [2], 19%; in the test with HepG2 it was 0%.

For `CC(C)CC(=O)N1CCNC[C@@H]1C(=O)NCc1ccc(Cl)c(Cl)c1.O=C(O)C(F)(F)F`, the Inhibition in the test with Plasmodium falciparum [1] was found to be 99%; with Plasmodium falciparum [2], 16%; in the test with HepG2, 0%.

As for `CCN(CC)CCN(Cc1ccc(-c2ccc(C(F)(F)F)cc2)cc1)C(=O)Cn1c(CCc2ccc(F)cc2)nc(=O)c2sccc21.O=C(O)C(O)C(O)C(=O)O`, the Inhibition with Plasmodium falciparum [1] was 99%; in the test on Plasmodium falciparum [2], 90%; in the test on HepG2, 100%.

As to `COc1ccc(C(C(=O)NC2CCN(C[C@H](O)c3ccnc4ccc(OC)cc34)CC2)N2CCN(Cc3ccccc3)CC2)cc1` (stereo partly drawn), the Inhibition is on record as 100% in the test with Plasmodium falciparum [1], 72% with Plasmodium falciparum [2] and 18% in the test with HepG2.

For `O=S(=O)(c1c(Cl)cccc1Cl)N1CCCCC(c2ccc(C(F)(F)F)cc2)=N1`, the figures for the Inhibition in the test with Plasmodium falciparum [1], in the test with Plasmodium falciparum [2] and in the test on HepG2 were 99%, 98% and 11%, respectively.

Turning to `N=c1c(C(=O)NCc2ccccc2)cc2c(=O)n3ccccc3nc2n1CCc1ccccc1`, the Inhibition with Plasmodium falciparum [1] was 99%; in the test with Plasmodium falciparum [2], 25%; in the test on HepG2, 5%.

For the compound `O=C(NCCc1ccccc1)N(Cc1ccccc1-c1cccc(CNCc2ccc3c(c2)OCO3)c1)C1CCN(Cc2ccccc2)CC1.O=C(O)C(F)(F)F`, the Inhibition with Plasmodium falciparum [1] was found to be 93%; with Plasmodium falciparum [2], 77%; in the test with HepG2, 29%.

As for `COc1ccc(NC(=O)/C=C/c2ccccc2Cl)cc1OCCN1CCC(N2CCN(C)CC2)CC1`, the Inhibition with Plasmodium falciparum [1] was 100%; with Plasmodium falciparum [2], 49%; with HepG2, 19%.

Turning to `O=C(NCCc1ccccc1)N(Cc1ccccc1-c1ccc(CNCCc2ccccc2)cc1)C1CCN(Cc2ccccc2)CC1.O=C(O)C(F)(F)F`, the results for the Inhibition with Plasmodium falciparum [1], in the test with Plasmodium falciparum [2] and with HepG2 were 97%, 91% and 99%, respectively.
